The nature of experiment [1]: qHTS assay to identify small molecule antagonists of the estrogen receptor alpha (ER-alpha) signaling pathway using the BG1 cell line in the presence of 0.1 nM 17-beta-estradiol - cell viability counter screen (AID 1259241). Further: nearly all actives have a fitted effect of over 40% in size. Further: potency means the concentration at half of the fitted maximal effect. The procedure, abridged: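 CellTiter-Fluor read (30 min, 37C) on ER-alpha/ERE-luc VM7Luc4E2 cells; 22 hr compound treatment; agonist 0.1 nM E2 final; same-well multiplex.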
A general note: In qHTS, concentration-response curves come from the screen itself.

Experiment [2] is described as follows: qHTS assay to identify small molecule antagonists of the androgen receptor (AR) signaling pathway using the MDA cell line in the presence of 0.5 nM R1881 - cell viability counter screen (AID 1259242). Further: nearly all actives have a fitted effect of over 45% in size. The procedure, abridged: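 MDA-kb2 cells (human breast carcinoma, stably carrying MMTV-luciferase reporter) were exposed to compounds with 0.5 nM R1881 (final) for 16 hr at 37C, 0% CO2; viability then read as live-cell protease fluorescence (CellTiter-Fluor, 30 min) in the same wells.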

Experiment [3] can be described thus: qHTS assay to identify small molecule HDAC inhibitors - cell viability counter screen (AID 1259365). Further: series mostly up to about 92 µM; nearly all actives have a fitted effect of over 50% in size. The procedure, abridged: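 To flag cytotoxic hits, 1,500 wild-type HCT-116 cells per well, plated the day before, receive test compounds for 2hr at 37 C before CellTiter-Glo reagent and a luminescence read.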
Experiment [4] can be described thus: qHTS assay to identify small molecule agonists of the sonic hedgehog signaling (Shh) pathway - cell viability counter screen (AID 1259366). Further: nearly all actives have a fitted effect of over 50% in size. Further: potency means the concentration at half of the fitted maximal effect. In outline: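 Fluorescence from CellTiter-Fluor reports live cells in this counter screen. NIH/3T3-derived Gli1-Luc reporter cells receive test compounds for 24hr at 37C; reagent goes in at 23hr.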
Experiment [5] can be described thus: qHTS assay to identify small molecule antagonists of the sonic hedgehog signaling (Shh) pathway - cell viability counter screen (AID 1259367). Further: nearly all actives have a fitted effect of over 55% in size. Further: potency means the concentration at half of the fitted maximal effect. In outline:
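Using CellTiter-Fluor, viability of Gli1-Luc reporter 3T3 cells is read by fluorescence in the wells used for the Shh luciferase assay. Treatment lasts 23 hr with conditioned medium, then reagent 1 hr at 37C.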

The nature of experiment [6]: qHTS assay to identify small molecule agonists of the sonic hedgehog signaling (Shh) pathway (AID 1259368; calls by dose curve; further: series mostly up to about 92 µM; nearly all actives have a fitted effect of over 15% in size). In outline:
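NIH/3T3-derived 3T3Gli1-Luc cells carrying a stably integrated Gli1 response element–firefly luciferase reporter were plated, left 4 hr at 37 C, then given compounds in DMSO for 24 hr. Luminescence was read 30 min after adding luciferase reagent.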

Experiment [7] is described as follows: qHTS assay to identify small molecule antagonists of the sonic hedgehog signaling (Shh) pathway (AID 1259369; calls by dose curve; further: nearly all actives have a fitted effect of over 45% in size; further: potency means the concentration at half of the fitted maximal effect). The procedure, abridged:
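NIH/3T3-derived 3T3Gli1-Luc cells with stably integrated Gli1-Luc reporter were preincubated 4hr at 37 C, then given compounds in DMSO plus Shh conditioned medium and incubated 24hr. Firefly luciferase luminescence read after 30min reagent at room temperature.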

The nature of experiment [8]: qHTS assay to identify small molecule agonists of the estrogen receptor beta (ER-beta) signaling pathway - cell viability counter screen (AID 1259380). Further: nearly all actives have a fitted effect of over 30% in size. Further: potency means the concentration at half of the fitted maximal effect. The procedure, abridged:
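ER-beta-UAS-bla HEK293T cells in medium with 2% charcoal-stripped FBS were preincubated 6 hr at 37C, dosed with compound in DMSO for 16 hr, then after the bla read, CellTiter-Glo was added for 30 min at room temperature; luminescence recorded.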

Experiment [9] in a line: qHTS assay to identify small molecule antagonists of the estrogen receptor beta (ER-beta) signaling pathway - cell viability counter screen (AID 1259382).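 Further: HEK293T cells carrying ER-beta-UAS-bla reporter stimulated with estradiol; series mostly up to about 92 µM; nearly all actives have a fitted effect of over 55% in size.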 In outline: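 ER-beta-UAS-bla HEK293T cells (2,000/well, 2% charcoal-stripped FBS) were pre-incubated 6 hr at 37C, then given compound plus 1nM final 17-beta-estradiol for 16 hr. Viability was read in the same wells by CellTiter-Glo luminescence after 30 min at room temperature.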

For experiment [10], the target named is Estrogen receptor (Homo sapiens) (UniProt P03372). Nature of the experiment: qHTS assay to identify small molecule agonists of the estrogen receptor alpha (ER-alpha) signaling pathway in the presence of an antagonist (AID 1259383; calls by dose curve; further: top concentration of the series differs between compounds; nearly all actives have a fitted effect of over 15% in size). In outline: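 VM7Luc4E2 cells (endogenous full-length ER-alpha, 4×ERE-luciferase) were precultured 5 days in phenol red-free medium with 10% charcoal-stripped FBS, given 10.0nM ICI-182,780 (final), then treated with compounds at 15 concentrations for 22hr at 37C; luminescence read with ONE-Glo.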

Experiment [11] has as its target Thyrotropin receptor (Homo sapiens) (UniProt P16473). Nature of the experiment: qHTS assay to identify small molecule antagonists of the thyroid stimulating hormone receptor (TSHR) signaling pathway (AID 1259385; calls by dose curve; further: nearly all actives have a fitted effect of over 20% in size). The procedure, abridged:
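Antagonist mode: compound-treated TSHR-expressing HEK293 cells were stimulated with 1.5 ng/mL TSH (final) in presence of Ro20-1724 for 30 min at RT. HTRF cAMP detection after 1 h; each compound tested at 15 concentrations, triplicate.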

Experiment [12] deals with Estrogen receptor beta (Homo sapiens) (UniProt Q92731). Nature of the experiment: qHTS assay to identify small molecule agonists of the estrogen receptor beta (ER-beta) signaling pathway (AID 1259377; active means well fitted activation curve with a large enough effect in the signal ratio in the repeat runs, not every such curve was filed as active; the % refers to the signal ratio). The procedure, abridged:
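Screening used GripTite ER-beta-UAS-bla cells held in 2% charcoal-stripped FBS medium. After overnight (16 hr) compound incubation at 37C, beta-lactamase activity was detected with a FRET substrate by fluorescence.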

Experiment [13] has the same target. Kind of experiment: qHTS assay to identify small molecule antagonists of the estrogen receptor beta (ER-beta) signaling pathway (AID 1259378; active means well fitted inhibition curve with a large enough effect in the signal ratio in the repeat runs, not every such curve was filed as active; the % refers to the signal ratio; further: potency means the concentration at half of the fitted maximal effect). In outline:
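Antagonist mode: compounds added to beta-lactamase reporter HEK293T ER-beta-UAS cells stimulated with E2 (1nM final), 16 hr at 37C. LiveBLAzer B/G FRET substrate, 2 hours room temperature, fluorescence read-out.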

Experiment [14] in a line: qHTS assay to identify small molecule agonists or antagonists of the thyroid stimulating hormone receptor (TSHR) signaling pathway - wild type cell line counter screen (AID 1259384; calls by dose curve). In outline: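 Counter screen in untransfected Hek293: compounds (15-point titration, triplicate) plus phosphodiesterase inhibitor Ro20-1724 added after 18 h plating; 30 min RT. Intracellular cAMP via competitive d2/cryptate immunoassay, 1 h incubation.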

Experiment [15] is described as follows: qHTS assay to identify small molecule agonists of the androgen receptor (AR) signaling pathway in the presence of an antagonist - cell viability counter screen (AID 1259379). Further: nearly all actives have a fitted effect of over 25% in size. Further: potency means the concentration at half of the fitted maximal effect. The procedure, abridged: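 MDA-kb2 human breast carcinoma cells (stable MMTV-luciferase, AR/GR responsive) were seeded 3,000 cells/well, pre-incubated 5 hr at 37C without CO2, then given 3.0uM nilutamide and compounds at 15 concentrations for 16 hr. Viability was read by CellTiter-Fluor fluorescence.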

For experiment [16], the target named is Androgen receptor (Homo sapiens) (UniProt P10275). Kind of experiment: qHTS assay to identify small molecule agonists of the androgen receptor (AR) signaling pathway in the presence of an antagonist (AID 1259381; calls by dose curve; further: nearly all actives have a fitted effect of over 15% in size). The procedure, abridged: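 MDA-kb2 human breast carcinoma cells carrying an MMTV-luciferase reporter (AR- and GR-responsive) were treated with compounds at 15 concentrations plus 3.0uM final nilutamide for 16hr at 37C without CO2; luminescence was read after ONE-Glo addition.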

Experiment [17] has the same target. Nature of the experiment: qHTS assay to identify small molecule antagonists of the androgen receptor (AR) signaling pathway using the MDA cell line in the presence of 0.5 nM R1881 (AID 1259243). Further: nearly all actives have a fitted effect of over 50% in size. In outline:
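MDA-kb2 human breast carcinoma cells carrying an MMTV-luciferase reporter (AR- and GR-responsive) were plated, rested 5 hr at 37C, dosed with compounds, then stimulated with 0.5 nM R1881 (final) for 16 hr; luminescence was read after ONE-Glo.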

Experiment [18] can be described thus: qHTS assay to identify small molecule HDAC inhibitors (AID 1259364). Further: top concentration of the series differs between compounds; nearly all actives have a fitted effect of over 45% in size. The procedure, abridged:
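Wild-type HCT-116 cells were plated overnight, exposed to compounds for 2 h at 37 °C, then given HDAC-Glo class I/II luminogenic reagent for 30 min at room temperature before luminescence was read.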

Experiment [19] has as its target Estrogen receptor (Homo sapiens) (UniProt P03372). Nature of the experiment: qHTS assay to identify small molecule antagonists of the estrogen receptor alpha (ER-alpha) signaling pathway using the BG1 cell line in the presence of 0.1 nM 17-beta-estradiol (AID 1259244). Further: nearly all actives have a fitted effect of over 50% in size. In outline:
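VM7Luc4E2 cells (endogenous full-length ER-alpha, stable 4xERE-luciferase) were grown 5 days in phenol red-free medium with charcoal-stripped FBS, then exposed 22 h at 37C to compounds plus 0.1 nM (final) 17beta-estradiol; ONE-Glo luminescence read-out.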

The record followed here is PubChem BioAssay (Tox21).

Unmarked numbers belong to inactive results. Records with an inconclusive call do not appear. Activity calls are given as the source filed them. Unless noted, the call rests on the fitted dose curve; in most records, active means well fitted curve in the direction sought with a large enough effect in the repeat runs; inconclusive means weak or mixed curves; inactive means no such curve, though single readings can be large; an effect the other way counts as inactive or inconclusive.

Chain of Estrogen receptor (Homo sapiens) (P03372 whole entry, looked up): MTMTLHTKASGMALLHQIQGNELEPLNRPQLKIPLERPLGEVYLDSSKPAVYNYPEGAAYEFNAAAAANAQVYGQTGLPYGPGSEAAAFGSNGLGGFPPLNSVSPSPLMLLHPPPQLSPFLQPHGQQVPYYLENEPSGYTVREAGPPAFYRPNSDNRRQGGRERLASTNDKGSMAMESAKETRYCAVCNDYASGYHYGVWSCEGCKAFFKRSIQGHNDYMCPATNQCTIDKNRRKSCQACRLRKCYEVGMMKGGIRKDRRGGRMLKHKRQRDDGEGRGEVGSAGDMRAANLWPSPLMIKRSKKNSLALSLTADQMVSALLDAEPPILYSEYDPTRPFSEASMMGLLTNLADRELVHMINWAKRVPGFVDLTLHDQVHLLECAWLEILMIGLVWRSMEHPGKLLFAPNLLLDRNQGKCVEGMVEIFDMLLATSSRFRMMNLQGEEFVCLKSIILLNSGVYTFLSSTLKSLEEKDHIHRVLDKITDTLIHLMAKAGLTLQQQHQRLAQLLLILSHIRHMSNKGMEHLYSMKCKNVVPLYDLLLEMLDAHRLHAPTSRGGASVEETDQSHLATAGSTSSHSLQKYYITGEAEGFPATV
Chain of Estrogen receptor beta (Homo sapiens) (Q92731 whole entry, looked up): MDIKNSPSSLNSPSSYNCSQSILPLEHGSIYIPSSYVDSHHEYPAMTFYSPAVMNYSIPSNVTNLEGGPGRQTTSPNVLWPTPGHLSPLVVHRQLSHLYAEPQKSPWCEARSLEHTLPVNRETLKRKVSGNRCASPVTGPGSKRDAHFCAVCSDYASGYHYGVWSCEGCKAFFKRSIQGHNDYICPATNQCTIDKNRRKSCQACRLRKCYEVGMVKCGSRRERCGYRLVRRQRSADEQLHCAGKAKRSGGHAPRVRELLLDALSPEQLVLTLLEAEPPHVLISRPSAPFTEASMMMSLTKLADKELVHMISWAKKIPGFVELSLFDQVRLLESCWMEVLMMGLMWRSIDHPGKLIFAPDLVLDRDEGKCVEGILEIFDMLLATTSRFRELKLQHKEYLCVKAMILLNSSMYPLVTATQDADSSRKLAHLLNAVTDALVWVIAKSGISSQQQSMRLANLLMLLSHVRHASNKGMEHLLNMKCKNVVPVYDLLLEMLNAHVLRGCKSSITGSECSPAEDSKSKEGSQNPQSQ
Chain of Thyrotropin receptor (Homo sapiens) (P16473 whole entry, looked up): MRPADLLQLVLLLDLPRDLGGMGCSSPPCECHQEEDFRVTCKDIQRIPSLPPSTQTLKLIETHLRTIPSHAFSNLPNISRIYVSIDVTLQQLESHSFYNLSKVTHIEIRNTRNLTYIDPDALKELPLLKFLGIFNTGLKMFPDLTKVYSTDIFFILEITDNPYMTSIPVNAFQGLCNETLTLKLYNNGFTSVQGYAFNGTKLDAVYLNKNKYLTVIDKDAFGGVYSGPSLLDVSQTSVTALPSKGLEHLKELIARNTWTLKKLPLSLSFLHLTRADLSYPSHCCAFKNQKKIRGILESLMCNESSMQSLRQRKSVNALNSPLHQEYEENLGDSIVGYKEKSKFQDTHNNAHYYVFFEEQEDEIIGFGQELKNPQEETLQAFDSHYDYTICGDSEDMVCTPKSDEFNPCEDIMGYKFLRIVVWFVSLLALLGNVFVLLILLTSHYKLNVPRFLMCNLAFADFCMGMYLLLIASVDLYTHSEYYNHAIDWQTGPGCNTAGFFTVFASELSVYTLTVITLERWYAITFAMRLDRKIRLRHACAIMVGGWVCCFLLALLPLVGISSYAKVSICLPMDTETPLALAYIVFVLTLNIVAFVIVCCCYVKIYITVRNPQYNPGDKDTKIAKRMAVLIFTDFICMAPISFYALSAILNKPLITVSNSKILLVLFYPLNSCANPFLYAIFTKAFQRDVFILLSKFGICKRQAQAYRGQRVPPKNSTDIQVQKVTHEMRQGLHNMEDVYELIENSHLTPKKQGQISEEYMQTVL
Chain of Androgen receptor (Homo sapiens) (P10275 whole entry, looked up): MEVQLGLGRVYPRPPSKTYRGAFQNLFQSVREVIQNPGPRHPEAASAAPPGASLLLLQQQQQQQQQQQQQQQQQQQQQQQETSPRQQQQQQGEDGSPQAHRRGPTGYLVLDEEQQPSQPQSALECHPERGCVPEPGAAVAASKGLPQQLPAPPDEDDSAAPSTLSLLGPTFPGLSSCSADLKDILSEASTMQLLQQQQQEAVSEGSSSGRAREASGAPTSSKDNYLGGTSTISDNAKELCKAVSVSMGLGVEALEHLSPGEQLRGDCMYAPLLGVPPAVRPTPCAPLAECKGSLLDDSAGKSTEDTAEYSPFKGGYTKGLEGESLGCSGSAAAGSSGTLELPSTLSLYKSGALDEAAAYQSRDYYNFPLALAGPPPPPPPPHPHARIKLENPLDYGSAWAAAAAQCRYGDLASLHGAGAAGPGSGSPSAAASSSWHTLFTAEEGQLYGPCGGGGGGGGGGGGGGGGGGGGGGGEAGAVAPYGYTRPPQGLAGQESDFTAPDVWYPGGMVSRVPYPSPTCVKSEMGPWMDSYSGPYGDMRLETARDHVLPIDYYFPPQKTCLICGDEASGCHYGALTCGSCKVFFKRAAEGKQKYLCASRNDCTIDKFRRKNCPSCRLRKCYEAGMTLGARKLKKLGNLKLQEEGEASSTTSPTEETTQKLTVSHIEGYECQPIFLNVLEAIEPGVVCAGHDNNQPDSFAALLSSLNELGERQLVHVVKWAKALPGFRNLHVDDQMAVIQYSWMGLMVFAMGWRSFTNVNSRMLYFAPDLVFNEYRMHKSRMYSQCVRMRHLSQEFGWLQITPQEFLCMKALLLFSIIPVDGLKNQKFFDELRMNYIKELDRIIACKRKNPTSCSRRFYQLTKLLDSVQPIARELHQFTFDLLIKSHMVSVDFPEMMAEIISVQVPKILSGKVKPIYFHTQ

For the compound `O=C(O)c1ccco1`, the Potency entry in experiment [1], in experiment [2], in experiment [3], in [4], in [5] and in [7] was “inactive” each time. Moreover, the Potency entry in experiment [8], in experiment [9], in experiment [10] and in [11] was “inactive” in each case. In addition, in [6], the outcome was inactive.
On to `CCC(Cl)CCC(Cl)C(Cl)CC(Cl)C(Cl)C(Cl)CCl` (centres undefined), for which the Potency entry in experiment [1], in [2], in experiment [3], in experiment [4], in experiment [5] and in [12] was “inactive” each time. Besides, the Potency result in experiment [13], in experiment [8], in experiment [9], in [14] and in experiment [11] was “inactive” each time. Moreover, in experiment [6], the call was inactive.
Turning to `COc1ccc(C)cc1[N+](=O)[O-]`, the Potency result in experiment [1], in [2], in experiment [3], in experiment [5], in experiment [7] and in experiment [12] was “inactive” in each case. The Potency result in experiment [13], in experiment [15], in experiment [8], in experiment [9] and in experiment [14] was “inactive” in each case. Further, in experiment [6], the compound was called inactive.
For the compound `C=C1C(=C/C=C2\CCC[C@]3(C)[C@@H]([C@H](C)/C=C/[C@@H](O)C4CC4)CC[C@@H]23)C[C@@H](O)C[C@@H]1O`, the Potency result in experiment [1], in [2], in experiment [3], in experiment [4], in experiment [5] and in experiment [16] was “inactive” in each case. For the same compound, the Potency result in [10] and in experiment [14] was “inactive” in each case. Besides, in [6], the compound was classed as inactive. Further, the Potency is 0.0007 µM (active) in [7] and 26.6 µM (active) in [8].
Take `O=[N+]([O-])c1ccc(NCCO)c(OCCO)c1`: the Potency in experiment [1] is 54.5 µM (active); in experiment [4], 24.4 µM (active); in [5] it was 30.7 µM (active); in [15], 54.5 µM (active). For the same compound, the Potency entry in [17], in experiment [18], in experiment [7], in [12], in [13] and in experiment [8] was “inactive” each time. In addition, the Potency entry in experiment [16], in experiment [9] and in experiment [14] was “inactive” each time. For the same compound, the call in experiment [6] was inactive.
For the compound `CCCCCC[C@@H](O)C/C=C\CCCCCCCC(=O)OC`, the Potency entry in experiment [1], in experiment [17], in experiment [19], in experiment [18], in [3] and in experiment [15] was “inactive” throughout. The Potency entry in [8], in experiment [16], in [9], in [10], in [14] and in experiment [11] was “inactive” each time. For the same compound, the compound was called inactive in [6].
Take `CCc1c(C(=O)NN2CCCCC2)nn(-c2ccc(Cl)cc2Cl)c1-c1ccc(Br)cc1`: the Potency result in experiment [2], in experiment [19], in experiment [18], in [3], in experiment [4] and in [5] was “inactive” in each case. Also, the Potency result in experiment [7], in experiment [12], in experiment [15], in [10], in experiment [14] and in experiment [11] was “inactive” throughout. In addition, in experiment [6], the call was inactive. Besides, the Potency in [13] is 4.33 µM (active).
For the compound `C=CC1CC2C=CC1C2` (centres undefined), the Potency entry in experiment [2], in experiment [19], in experiment [18], in [3], in experiment [4] and in experiment [5] was “inactive” throughout. The Potency result in experiment [7], in experiment [15], in experiment [8], in [9] and in [10] was “inactive” in each case. In experiment [6], the compound was called inactive.
